± gives the standard deviation of the averaged measurements.

Test [1] has as its system DLD1. The test is described as follows: cell viability (CellTiter-Glo) relative to plate median (fraction of plate median); higher = more viable cells. The following applies: 5 µM; treatment time 24 h; reporter: 7TFP. Put shortly:
(§1)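 Luminescence, normalised well by well to the plate median, is tabulated as a mean of independent replicates. There were two replicates, run on colorectal cancer lines stably transduced with lentiviral TCF/Wnt firefly luciferase reporters and dosed with library compounds at a final 5 µM for 24 h. Readouts were firefly luciferase or CellTiterGlo on parallel plates.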
For orientation: In ATP-based viability assays light output follows the ATP content of the culture.

For test [2], the system named is HCT116. The test is described as above. The following applies: 5 µM; treatment time 24 h; reporter: TCF4/Wnt. Put shortly:
as §1

For test [3], the system named is SW480. Described as above. The following applies: 5 µM; treatment time 24 h; reporter: 7TFP. The essentials: as §1
Test [4] deals with DLD1. The test is described as follows: TCF/Wnt firefly luciferase reporter signal relative to plate median (fraction of plate median); higher = higher Wnt reporter signal. The following applies: 5 µM; treatment time 24 h; reporter: 7TFP. Put shortly: as §1
A general note: A reporter such as luciferase makes a cellular process visible.

Test [5] concerns SW480. The test is described as above. The following applies: 5 µM; treatment time 24 h; reporter: 7TFP. Put shortly:
as §1

As to `NCCCCN`, the figures for the cell viability in test [1], in test [2] and in test [3] were 0.96 ± 0.047, 0.983 ± 0.02 and 0.97 ± 0.057, respectively. Also, the “TCF/Wnt firefly luciferase reporter signal” value in test [4] came out at 1.18 ± 0.15; in test [5] it was 1.1 ± 0.05.

For the compound `CCNC(=O)CC[C@H](N)C(=O)O`, the cell viability amounted to 1.01 ± 0.021 in test [1], 1.03 ± 0.06 in test [2] and 0.998 ± 0.018 in test [3]. The results for the “TCF/Wnt firefly luciferase reporter signal” value in test [4] and in test [5] were 1.13 ± 0.11 and 1.05 ± 0.014, respectively.

As for `CS(=O)(=O)OCCCCOS(C)(=O)=O`, the figures for the cell viability in test [1], in test [2] and in test [3] were 1.12 ± 0.2, 1.06 ± 0.028 and 1.06 ± 0.05, respectively. The results for the “TCF/Wnt firefly luciferase reporter signal” value in test [4] and in test [5] were 0.9365 ± 0.005 and 0.984 ± 0.037, respectively.

With `Clc1ccc(C(c2ccccc2Cl)C(Cl)Cl)cc1` (stereo not given), the cell viability in test [1] turned out to be 0.937 ± 0.013; in test [2], 0.895 ± 0.15; in test [3] it was 0.981 ± 0.041. Moreover, the “TCF/Wnt firefly luciferase reporter signal” value in test [4] amounted to 1.11 ± 0.021; in test [5], 1.03 ± 0.17.

As to `C=C1C2=CC(=O)O[C@@H](c3ccoc3)[C@]2(C)CC[C@@H]1[C@@]1(C)C=CC(=O)C(C)(C)[C@@H]1CC(=O)OC`, the results for the cell viability in test [1], in test [2] and in test [3] were 1.14 ± 0.071, 1.2 ± 0.092 and 1.12 ± 0.05, respectively. Further, the figures for the “TCF/Wnt firefly luciferase reporter signal” value in test [4] and in test [5] were 1.01 ± 0.1 and 0.987 ± 0.033, respectively.

With `COc1c(-c2coc3cc4c(cc3c2=O)CC(O)C(C)(C)O4)ccc2c1C=CC(C)(C)O2` (stereo not given), the cell viability in test [1] was found to be 0.973 ± 0.081; in test [2] it was 0.973 ± 0.12; in test [3] it was 1.02 ± 0.079. Also, the “TCF/Wnt firefly luciferase reporter signal” value in test [4] was 0.869 ± 0.0014; in test [5], 0.946 ± 0.077.

On to `CC(=O)O[C@]1(C)CC[C@@]23C[C@H]1C(C)(C)[C@@H]2CC[C@H]3C`, for which the results for the cell viability in test [1], in test [2] and in test [3] were 0.986 ± 0.035, 0.918 ± 0.033 and 1 ± 0.067, respectively. For the same compound, the “TCF/Wnt firefly luciferase reporter signal” value in test [4] stood at 1.05 ± 0.086; in test [5], 0.934 ± 0.017.

Consider `NS(=O)(=O)c1cc2c(cc1Cl)N=CNS2(=O)=O`, for which the cell viability in test [1] amounted to 0.965 ± 0.093; in test [2], 0.973 ± 0.081; in test [3], 0.891 ± 0.018. In addition, the “TCF/Wnt firefly luciferase reporter signal” value in test [4] is 0.828 ± 0.18; in test [5], 0.984 ± 0.011.

With `CN1CCN(C2=Nc3cc(Cl)ccc3Nc3ccccc32)CC1`, the results for the cell viability in test [1], in test [2] and in test [3] were 1.12 ± 0.071, 1.05 ± 0.1 and 1.005 ± 0.0071, respectively. The “TCF/Wnt firefly luciferase reporter signal” value stood at 0.916 ± 0.058 in test [4] and 0.97 ± 0.043 in test [5].

As to `C=C(C)[C@@H]1CC=C(CO)CC1`, the results for the cell viability in test [1], in test [2] and in test [3] were 0.968 ± 0.1, 0.972 ± 0.12 and 0.996 ± 0.0042, respectively. Moreover, the “TCF/Wnt firefly luciferase reporter signal” value in test [4] is 0.952 ± 0.016; in test [5], 0.972 ± 0.054.

Consider `Nc1nc(=O)c2nc(CNc3ccc(C(=O)N[C@@H](CCC(=O)O)C(=O)O)cc3)cnc2[nH]1`, for which the cell viability is 1.07 ± 0.057 in test [1], 0.977 ± 0.075 in test [2] and 1.03 ± 0.044 in test [3]. In addition, the figures for the “TCF/Wnt firefly luciferase reporter signal” value in test [4] and in test [5] were 1.01 ± 0.098 and 1.05 ± 0.12, respectively.

For the compound `O=C(O)c1c[nH]c2ccccc12` [Indole-3-carboxylic acid], the cell viability in test [1] came out at 0.977 ± 0.011; in test [2] it was 0.868 ± 0.083; in test [3], 0.9405 ± 0.005. For the same compound, the “TCF/Wnt firefly luciferase reporter signal” value in test [4] worked out at 0.83 ± 0.12; in test [5], 0.968 ± 0.21.

For `Cc1cc(C(C)(C)C)c(O)c(C)c1CC1=NCCN1`, the cell viability is 0.977 ± 0.047 in test [1], 0.895 ± 0.016 in test [2] and 0.972 ± 0.035 in test [3]. The “TCF/Wnt firefly luciferase reporter signal” value in test [4] was found to be 1.15 ± 0.13; in test [5], 1.065 ± 0.0071.

Turning to `COc1cc(C(=O)NCc2ccc(OCCN(C)C)cc2)cc(OC)c1OC`, the cell viability in test [1] turned out to be 0.99 ± 0.057; in test [2], 1 ± 0.13; in test [3], 0.996 ± 0.077. Moreover, the “TCF/Wnt firefly luciferase reporter signal” value in test [4] came to 0.871 ± 0.12; in test [5], 0.851 ± 0.06.

Take `O=c1c(-c2ccc(O)cc2)coc2cc(O)cc(O)c12`: the results for the cell viability in test [1], in test [2] and in test [3] were 1.09 ± 0.021, 1.03 ± 0.05 and 1.06 ± 0.021, respectively. Further, the “TCF/Wnt firefly luciferase reporter signal” value amounted to 1.065 ± 0.0071 in test [4] and 1.12 in test [5].

`O=C(Cc1cccs1)N[C@@H]1C(=O)N2C(C(=O)[O-])=C(C[n+]3ccccc3)CS[C@H]12`: the values for the cell viability in test [1], in test [2] and in test [3] were 0.979 ± 0.073, 0.944 ± 0.057 and 1.01, respectively. The “TCF/Wnt firefly luciferase reporter signal” value in test [4] worked out at 0.9975 ± 0.0035; in test [5] it was 0.889 ± 0.0057.

Turning to `COc1c(O)cc2c(c1O)[C@@H]1O[C@H](CO)[C@@H](O)[C@H](O)[C@H]1OC2=O`, the cell viability in test [1] was 0.966 ± 0.049; in test [2], 0.912 ± 0.039; in test [3], 1.02 ± 0.04. Besides, the “TCF/Wnt firefly luciferase reporter signal” value in test [4] came to 0.981 ± 0.14; in test [5], 1.09 ± 0.092.

As to `C#C[C@]1(OC(C)=O)CC[C@H]2[C@@H]3CCC4=CC(=O)CC[C@@H]4[C@H]3CC[C@@]21C`, the figures for the cell viability in test [1], in test [2] and in test [3] were 0.87 ± 0.018, 0.964 ± 0.094 and 0.973 ± 0.052, respectively. The “TCF/Wnt firefly luciferase reporter signal” value in test [4] was 0.925 ± 0.022; in test [5] it was 0.768 ± 0.023.

In the case of `COc1cc2c(cc1OC)C(=O)C(CC1CCN(Cc3ccccc3)CC1)C2` (stereo not given), the cell viability is 1.05 ± 0.014 in test [1], 1.06 ± 0.042 in test [2] and 1.06 in test [3]. Besides, the “TCF/Wnt firefly luciferase reporter signal” value in test [4] was found to be 1.12 ± 0.14; in test [5], 1.06 ± 0.05.

As for `Cc1cc(C(C)(C)C)c(O)c(C(C)(C)C)c1`, the cell viability was found to be 0.926 ± 0.054 in test [1], 0.925 ± 0.057 in test [2] and 1.004 ± 0.0092 in test [3]. For the same compound, the “TCF/Wnt firefly luciferase reporter signal” value came out at 1.04 ± 0.09 in test [4] and 0.969 ± 0.011 in test [5].

`CCCCC(=O)O[C@H]1CC[C@H]2[C@@H]3CCc4cc(O)ccc4[C@H]3CC[C@]12C`: the figures for the cell viability in test [1], in test [2] and in test [3] were 1.07 ± 0.042, 1.01 ± 0.052 and 1 ± 0.036, respectively. Further, the figures for the “TCF/Wnt firefly luciferase reporter signal” value in test [4] and in test [5] were 0.956 ± 0.25 and 1.04 ± 0.11, respectively.

`Clc1ccc(CO/N=C(\Cn2ccnc2)c2ccc(Cl)cc2Cl)c(Cl)c1`: the figures for the cell viability in test [1], in test [2] and in test [3] were 0.9865 ± 0.0092, 1.03 ± 0.035 and 0.9675 ± 0.0021, respectively. The “TCF/Wnt firefly luciferase reporter signal” value is 0.905 ± 0.056 in test [4] and 0.823 ± 0.0092 in test [5].

For `O=C(O)CN(CCN(CC(=O)O)CC(=O)O)CC(=O)O.[Na+].[Na+].[Na+]`, the figures for the cell viability in test [1], in test [2] and in test [3] were 0.914 ± 0.021, 0.948 ± 0.088 and 1.01 ± 0.035, respectively. The “TCF/Wnt firefly luciferase reporter signal” value in test [4] was 1.02 ± 0.12; in test [5], 1.11 ± 0.13.

With `CC12CCC3c4ccc(OCc5ccccc5)cc4CCC3C1C[C@@H](O)[C@@H]2O` (stereo not given in full), the cell viability in test [1] stood at 1.08 ± 0.085; in test [2], 0.992 ± 0.026; in test [3], 1.01. Also, the “TCF/Wnt firefly luciferase reporter signal” value in test [4] was 0.95 ± 0.14; in test [5], 0.993 ± 0.025.

Take `CC(=O)OCC(=O)[C@@]1(O)[C@H](C)C[C@H]2[C@@H]3CCC4=CC(=O)C=C[C@]4(C)[C@@]3(F)[C@@H](O)C[C@@]21C`: the cell viability in test [1] was determined as 1.06 ± 0.085; in test [2] it was 0.952 ± 0.054; in test [3], 1.02 ± 0.088. Also, the “TCF/Wnt firefly luciferase reporter signal” value in test [4] is 0.958 ± 0.037; in test [5], 0.969 ± 0.044.

As for `CC(C)C[C@@H]1NC(=O)[C@H](C)NC1=O` [cyclo(alanylleucyl)], the cell viability in test [1] amounted to 0.998 ± 0.046; in test [2] it was 1.02 ± 0.11; in test [3] it was 0.998 ± 0.045. The “TCF/Wnt firefly luciferase reporter signal” value in test [4] was found to be 0.994 ± 0.0028; in test [5], 0.987 ± 0.1.

For `CCCCNC(=O)NS(=O)(=O)c1ccc(C)cc1`, the figures for the cell viability in test [1], in test [2] and in test [3] were 0.85 ± 0.14, 0.982 ± 0.054 and 0.987 ± 0.033, respectively. Moreover, the “TCF/Wnt firefly luciferase reporter signal” value in test [4] amounted to 0.931 ± 0.097; in test [5], 1.005 ± 0.0071.

Regarding `CC(=O)O[C@H]1C[C@@H](OC(C)=O)C(C)(C)C2C[C@@H](O)[C@]3(C)C(CC[C@@]4(C)[C@H](c5ccoc5)OC(=O)[C@H]5O[C@]543)[C@]21C` (stereo not given in full), the figures for the cell viability in test [1], in test [2] and in test [3] were 1.04 ± 0.042, 1.06 ± 0.014 and 1.01 ± 0.073, respectively. Also, the “TCF/Wnt firefly luciferase reporter signal” value in test [4] was found to be 0.977 ± 0.033; in test [5], 1.02 ± 0.061.

For `COc1cc2occ(-c3ccc(O)cc3)c(=O)c2cc1O` [Kakkatin], the cell viability was found to be 1.04 ± 0.028 in test [1], 1.06 ± 0.14 in test [2] and 1.01 ± 0.044 in test [3]. Besides, the “TCF/Wnt firefly luciferase reporter signal” value amounted to 1.22 ± 0.028 in test [4] and 1.09 ± 0.064 in test [5].
